Source: PubChem BioAssay (EPA / NIEHS)
Results filed as inconclusive are left out. More than one record can exist for a structure, and the calls need not agree. Active and inactive are the calls of the source. The calls were made as follows: active = hit-call score of the fitted dose curve at least 0.9, where 1 is the maximum; inconclusive = response in the unintended direction; inactive = score below 0.9.

Molecular target: human Vitamin D Receptor (VDR), VDR (gene 7421) (UniProt P11473)
Experiment: ATG_VDR_TRANS: Attagene TRANS-FACTORIAL HepG2 Assay for human Vitamin D Receptor (VDR) (AID 2283022)
Description: ATG_TRANS is a cell-based, multiplexed-readout assay that uses HepG2, a human liver cell line, with measurements taken at 24 hours after chemical dosing in a 24-well plate.ATG_VDR_TRANS is one of 30 assay component(s) measured or calculated from the ATG_TRANS assay. It is designed to make measurements of mRNA induction, a form of inducible reporter, as detected with fluorescence intensity signals by Reverse transcription polymerase chain reaction (RT-PCR) and Capillary electrophoresis technology.Data from the assay component ATG_VDR_TRANS was analyzed into 1 assay endpoint. This assay endpoint, ATG_VDR_TRANS, was analyzed in the positive analysis fitting direction relative to DMSO as the negative control and baseline of activity. Using a type of inducible reporter, measures of mRNA for gain-of-signal activity can be used to understand the reporter gene at the transcription factor-level as they relate to the gene VDR. Furthermore, this assay endpoint can be referred to as a primary readout, because this assay has produced multiple assay endpoints where this one serves a reporter gene function. To generalize the intended target to other relatable targets, this assay endpoint is annotated to the nuclear receptor intended target family, where the subfamily is non-steroidal.
Human liver HepG2 cells are transiently transfected with multiple reporter transcription units (MRTUs) in 6-well plates using FuGene 6 reagent (Roche; 3 ml FuGene/1 mg DNA). The MRTU constructs are regulated by a cis-regulating element (promoter). […] A major difference between the CIS and TRANS system is that in CIS activities of endogenous TFs are measured, whereas the TRANS assay evaluates changes in activities of exogenous, chimeric NR-Gal4 proteins. […] At the end of 24 hour incubation, total RNA was isolated using TriZol reagent (Invitrogen). The isolated RNA is then reverse-transcribed using oligo(dT) primer and Mo-MLV reverse transcriptase (Invitrogen) with DNAse I (Ambion) treatment for 30 min. The one-tenth of the produced cDNA was amplified by PCR using Taq DNA polymerase (Invitrogen) and two reporter sequence-specific primers. The PCR products were fluorescently labeled by primer extension with 6-arboxyfluorescein (6-FAM) 5'-labeled reporter sequence-specific primer (2 min at 95 C, 20 s at 68 C and 10 min at 72 C) and these products were digested with 5U of HpaI (New England Biolabs) for 2h at 37 C. The fragments were purified using Qiaquick PCR columns (Qiagen), analyzed on an ABI 3130xL genetic analyzer (Applied Biosystems) with peak positions identified by using a set of X-rhodamine (ROX)-labeled MapMarker1000 molecular weight standards (BioVentures). The raw capillary electrophoresis data was processed using Attagraph software (Attagene).

Chain of human Vitamin D Receptor (VDR), VDR (gene 7421) (P11473 whole entry, looked up): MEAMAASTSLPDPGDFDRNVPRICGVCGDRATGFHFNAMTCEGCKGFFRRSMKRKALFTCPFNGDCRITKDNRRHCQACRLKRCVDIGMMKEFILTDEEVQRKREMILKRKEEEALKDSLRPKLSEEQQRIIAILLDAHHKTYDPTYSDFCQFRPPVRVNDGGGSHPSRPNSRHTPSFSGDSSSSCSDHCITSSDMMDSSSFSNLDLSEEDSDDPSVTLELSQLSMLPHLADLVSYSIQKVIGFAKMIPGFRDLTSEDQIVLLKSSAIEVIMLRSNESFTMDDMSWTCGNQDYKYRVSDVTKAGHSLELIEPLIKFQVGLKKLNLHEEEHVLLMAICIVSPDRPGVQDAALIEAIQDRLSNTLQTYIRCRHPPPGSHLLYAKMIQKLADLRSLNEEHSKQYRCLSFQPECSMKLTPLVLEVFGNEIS

Compound	outcome	AC50
CS(=O)(=O)c1ccc([C@@H](C[C@H]2CCC(=O)C2)C(=O)Nc2cnccn2)cc1Cl	inactive	
CCCCCCC(CCCCCCCCCCC(=O)OCC(COC(C)=O)OC(C)=O)OC(C)=O (stereo not given)	inactive	
COC(=O)CCCC(=O)OC	inactive	
CCCC(=O)O	inactive	
CC(=O)[C@@]1(O)CC[C@H]2[C@@H]3CCC4=CC(=O)CC[C@]4(C)[C@H]3CC[C@@]21C	inactive	
O=C(O)c1[nH]n(-c2ccc(S(=O)(=O)O)cc2)c(=O)c1N=Nc1ccc(S(=O)(=O)O)cc1	inactive	
CSc1ccc(Oc2ccc(S(N)(=O)=O)cc2CN(C)C)cc1C	inactive	
NCCOCCOCCN	inactive	
COc1ccc(OC(F)(F)F)cc1CN[C@H]1CCCN[C@H]1c1ccccc1	inactive	
Cc1cc(SC2=C(O)C[C@@](CCc3ccc(N)cc3)(C(C)C)OC2=O)c(C(C)(C)C)cc1CO	inactive	
CC(C)COC(=O)CCCCC(=O)OCC(C)C	inactive	
CC(C)c1cccc(C(C)C)c1NC(=O)NS(=O)(=O)c1cc(C(C)(C)O)co1	inactive	
O=NO	inactive	
CCCCCCCC(=O)OC	inactive	
CC(=O)O[C@]1(C(C)=O)CC[C@H]2[C@@H]3C=C(Cl)C4=CC(=O)[C@@H]5C[C@@H]5[C@]4(C)[C@H]3CC[C@@]21C	inactive	148 µM (active)
CC1(C)C(=O)NC(=O)N1CO	inactive	
CCN(CC)CCOc1ccc(C(=C(Cl)c2ccccc2)c2ccccc2)cc1	inactive	
CC(=O)OCC(COC(C)=O)OC(C)=O	inactive	
O=C1CCCCC1	inactive	
Oc1ccc(O)cc1	inactive	

Compound	outcome	AC50
Cc1cn([C@H]2C=C[C@@H](CO)O2)c(=O)[nH]c1=O	inactive	
O=C(NS(=O)(=O)/C=C/c1cccs1)c1ccc(F)cc1Br	inactive	
CC(COCC(C)OC(=O)c1ccccc1)OC(=O)c1ccccc1 (stereo not given)	inactive	
CN(C)CCCN1c2ccccc2Sc2ccc(Cl)cc21	inactive	
CN(C)C(=O)NC1(c2ccccc2)CCN(CC[C@@]2(c3ccc(F)c(F)c3)CN(C(=O)c3ccccc3)CCO2)CC1	inactive	
Oc1ccccc1O	inactive	
CCc1nc(N)nc(N)c1-c1ccc(Cl)cc1	inactive	
CCCCCCC(C=O)=Cc1ccccc1	inactive	
Cc1ccc(C(C)(C)C)c(O)c1	inactive	
NC1CCCCC1	inactive	
CC(C)OC(=O)C(C)(C)Oc1ccc(C(=O)c2ccc(Cl)cc2)cc1	inactive	
CCCCC(CC)CO (stereo not given)	inactive	
CC(=O)CC(c1ccccc1)c1c(O)c2ccccc2oc1=O (stereo not given)	inactive	
CCCCC(CC)COP(=O)(OCC(CC)CCCC)OCC(CC)CCCC (stereo not given)	inactive	
CCC(C)N(C)C(=O)c1cc2ccccc2c(-c2ccccc2Cl)n1 (stereo not given)	inactive	
CCc1cc(C2=C(C(=O)O)N(c3ccccc3C(F)(F)F)S(=O)(=O)c3ccccc32)cc2c1OCO2	inactive	
CCCCCCCCCC[N+](C)(C)[O-]	inactive	
CCCCOC(=O)CCCCC(=O)OCCCC	inactive	
O=C(O)CN(CC(=O)O)CC(=O)O	inactive	
